The text below walks through data of ChEMBL document CHEMBL4513216, “Probing the Open Global Health Chemical Diversity Library for Multistage-Active Starting Points for Next-Generation Antimalarials” (ACS Infect Dis, 2020).

The whole screen tested about 69,000 compounds, of which about 8,600 (12%) showed an effect of 50% or more. Shown is part of a subset that was picked to be rich in strong results.

This experiment relates to Plasmodium berghei. Description: Screen against P. berghei liver stage (PbLuc), transformed with Luciferase, at 10uM. The note with it: tested at 10 uM. The class given is functional, HepG2.
In the case of `CC1CC2(CCN(C(=O)c3c[nH]cn3)CC2)c2ccccc21` (stereo not given), the INHIBITION was determined as 5.68%.
In the case of `CC(C)CC(=O)N1CC[C@@H]2[C@H](CC1)N(Cc1cccnc1)CCS2(=O)=O`, the INHIBITION is 20.4%.
In the case of `CCOC(=O)N1CCC(Nc2cc(CC)nc3c(C)c(C)nn23)CC1` it was -31.4%; in that of `COc1ccccc1OC1CCN(C(=O)C2CCCN(C)C2)CC1` (stereo not given), 62.8%.
Turning to `Cc1nc(CN2C(=O)CCC23CCN(c2ncccc2C)CC3)cs1`, the INHIBITION is 37.2%.
Regarding `Cn1ncc2c1CCCC2NCc1cccc(OC2CCCC2)c1` (stereo not given), the INHIBITION is reported as 50.5%.
As for `CN(C)CCN(CC1CCCO1)S(=O)(=O)NCc1ccccc1` (stereo not given), the INHIBITION was 19.4%.
Consider `COCCc1noc(CN2CCCC2c2noc(C(C)C)n2)n1` (stereo not given), for which the INHIBITION is 21.8%.
Consider `Cc1ccsc1CN(CCN(C)C)C(=O)c1ccccc1C#N`, for which the INHIBITION was found to be 14.6%.
With `Cc1cccc(CN2CCC(c3nnc(-c4scnc4C)o3)CC2)c1`, the INHIBITION is recorded as 23.4%.
To `CC(=O)c1cccc(NC(=O)N(CC(F)F)C2CC2)c1` belongs 61.1%; to `CCC[C@@H]1CN(Cc2cc3c(cc2OC)OCCO3)C[C@H]1C(=O)O`, 54.4%.
To `O=S(=O)(NCCc1cn2ccccc2n1)N1CCOCC1` belongs 1.74%; to `Fc1cc(CNCCn2cccn2)ccc1-n1cncn1`, 50.8%.
`CCn1cc(-c2cc(-c3cc(CC(=O)O)cs3)nc(N)c2C#N)c(C)n1`: the INHIBITION is 37.6%.
Take `CSC(C)C(=O)NS(=O)(=O)c1ccc(F)c(C(F)(F)F)c1` (stereo not given): the INHIBITION was 25%.
`CCOCCN1CCc2cncnc2C1`: the INHIBITION was 53.3%.
On to `Cc1cc(NC(=O)c2ccccc2Br)n(C)n1`, for which the INHIBITION is listed as 53.2%.
On to `CCC(NC(=O)C1CCN(S(=O)(=O)N(C)C)CC1)c1ccc(C)c(C)c1` (stereo not given), for which the INHIBITION is recorded as 21.8%.
For `Cc1ccsc1CNC(=O)NC(C)c1ccc2c(c1)CCC(=O)N2` (stereo not given), the INHIBITION worked out at -121%.
To `CC(=O)N1CCC(NC(=O)c2cc(Cl)ccc2O)CC1` belongs 61%; to `NC1CCN(C2CCN(c3ccc(-c4ccco4)cc3)CC2)CC1`, 65%; to `CCn1cc(CN2CCC(C3CCN(C)CC3)CC2)cc1C#N`, 66.1%.
On to `CC(=O)NCCOc1cccc(Br)c1`, for which the INHIBITION was 48.8%.
Regarding `Cc1ccccc1N1CC2(CCN(Cc3nccn3C)C2)CC1=O` (stereo not given), the INHIBITION came out at 25.2%.
In the case of `COCC1CC2(CCN(C(=O)c3ccco3)CC2)CN1C(C)C` (stereo not given) it was 17.4%.
For the compound `COc1cc(C2(C(=O)NC3CCN(CC4CC4)CC3)CC2)ccc1C`, the INHIBITION is 25.5%.
To `Cc1ccc(-c2nc(CCNC(=O)NC3CCN(C)CC3)co2)cc1` belongs -9.14%; to `Cc1nn2cc(CCNC(=O)c3cc(C(C)C)nn3C)nc2s1`, 82.7%; to `CCN(CC)C(=O)[C@@H]1C[C@H](n2cc(-c3cccc(OC)c3)nn2)CN1`, 16.9%.
Take `CN(C)C(=O)COc1ccccc1CNC1CCc2ncnn2C1` (stereo not given): the INHIBITION worked out at 33.6%.
For the compound `Cn1cc(Cl)c(CN(Cc2ccsc2)CC2CCCO2)n1` (stereo not given), the INHIBITION came out at 11.5%.
For the compound `O=C(c1cnc(C2CC2)nc1)N1CCCC(c2nccs2)C1` (stereo not given), the INHIBITION turned out to be 52%.
In the case of `CCOc1ccc(CNC(C)c2cccc(S(=O)(=O)NC)c2)cc1` (stereo not given), the INHIBITION is given as 46.6%.
In the case of `NC(=O)CN1CCCC(c2nccnc2Oc2cccc(F)c2)C1` (stereo not given), the INHIBITION worked out at -39.4%.
In the case of `COc1ccccc1OCc1cc(C(=O)N2C[C@@H](C)O[C@@H](C)C2)n[nH]1`, the INHIBITION was -16%.
For `O=C(c1ccsc1)N1C[C@@H]2CCN(c3cccnc3)C[C@@H]2C1`, the INHIBITION is reported as 77.7%.
On to `Cc1cnn(C2CN(C(C)c3nc(-c4ccccc4)no3)C2)c1` (stereo not given), for which the INHIBITION came to 84%.
To `O=C(Cc1ccccc1)N1CCN(Cc2noc(C3CC3)n2)CC1` belongs 1.77%; to `Cn1ncc(CN2CCc3onc(-c4cccc(F)c4)c3C2)c1C1CC1`, 41.5%.
In the case of `CNC(=O)[C@H]1C[C@@H]2CN(C(=O)c3ccncc3)C[C@@H]2N1S(C)(=O)=O` it was 20.4%; in that of `Cc1ccnc(N2CCCC(c3nccn3C(C)C)C2)n1` (stereo not given), 15.8%; in that of `COCC1CN(Cc2ccc3c(c2)OCO3)Cc2ncn(C)c21` (stereo not given), 38.2%.
For `Cc1ncncc1C(=O)N1CCCC(n2cccn2)C1` (stereo not given), the INHIBITION was found to be 2.97%.
As to `Cc1cccc(CN2C(=O)CO[C@@H]3CN(CCO)C[C@H]32)c1`, the INHIBITION is -9.76%.
Consider `CCc1nc(C2CCCN2CC(=O)N2CCCc3ccccc32)no1` (stereo not given), for which the INHIBITION was found to be 15.3%.
Take `Cc1c(NC(C)C(C)C)cccc1C(=O)NCc1nccn1C` (stereo not given): the INHIBITION is 57.4%.
In the case of `O=C1CN(CC2CC2)Cc2nc(NCc3ccccc3)sc21` it was 29.3%; in that of `CC(C)n1c(C(=O)N2CCCC2)nc2c1CCN(C)C2`, 9.79%.
For the compound `CCc1cc(C(=O)N2CCCn3nc(CCC(=O)O)cc3C2)cs1`, the INHIBITION was determined as 22.8%.
As to `CCc1c(C)nc2ccccc2c1N1CCC(O)CC1`, the INHIBITION is 24.4%.
`CC(Cc1ccco1)NC(=O)Nc1cccnc1` (stereo not given): the INHIBITION is -10.1%.
Consider `O=C(CC1[C@H]2CN(C(=O)Cc3ccccn3)C[C@@H]12)Nc1cccnc1` (stereo not given in full), for which the INHIBITION is 39.4%.
As for `CCCn1ncc(CN(Cc2ccsc2)Cc2ccco2)c1C`, the INHIBITION stood at 13%.
For `Cc1noc([C@@H]2CCO[C@@H]3CCN(Cc4cccs4)C[C@@H]32)n1`, the INHIBITION stood at 24.1%.
For `C1CC(N2Cc3nnn(CC4CC4)c3C(COCC3CC3)C2)C1` (stereo not given), the INHIBITION worked out at 67.3%.
Consider `O=C(CCc1cc2n(n1)CCN(CCCn1cccc1)C2)N1CCCC1`, for which the INHIBITION is listed as -1.54%.
In the case of `O=C(Cc1ccc(F)cc1)N1CCCC(c2n[nH]c3nccnc23)C1` (stereo not given), the INHIBITION is on record as 23.2%.
Take `CCN(CC)S(=O)(=O)N1C[C@H]2CC[C@@H](C1)N(Cc1cscn1)C2=O`: the INHIBITION came out at 51.1%.
For `Cc1occc1C(=O)N1CCC2(CCC(C(=O)NCC3CC3)O2)CC1` (stereo not given), the INHIBITION is recorded as -5.94%.
For the compound `Cc1nccn1C1CCCN(C(=O)c2ccnc(-n3ccnc3)c2)C1` (stereo not given), the INHIBITION is given as 18.2%.
Turning to `CC(C)NC(=O)CC1COC2(CCN(Cc3cccs3)CC2)C1` (stereo not given), the INHIBITION was 29.9%.
As to `CC(=O)N1CC2(CCN(C(=O)N(C)C)CC2)c2cc(C)ccc21`, the INHIBITION is recorded as 37.8%.
To `O=C(C1CC1)N1CCc2c(ncnc2NCCc2nc3c(s2)CCC3)C1` belongs 52.2%.
In the case of `CCCN(CC(=O)N1CCNCC1)C(=O)c1cccc(Cl)c1` it was 13.5%; in that of `CC1CN(C)CCN1C(=O)c1cnc2c(cnn2C2CCCC2)c1` (stereo not given), 31.2%; in that of `CC(=O)N(Cc1noc(C2CC2)n1)C1CCN(CC(=O)NC2CC2)C1` (stereo not given), -11.9%.
For the compound `O=C(NCC1CC[C@@]2(CNCCOC2)O1)c1cnccn1` (stereo not given in full), the INHIBITION amounted to 5.36%.
As to `CC(=O)N1CCC(NC(=O)c2ccc3c(c2O)OC(C)(C)C3)CC1`, the INHIBITION is 48.2%.
As to `O=C(NCc1cc[nH]n1)NCC(O)c1ccccc1F` (stereo not given), the INHIBITION is on record as 7.12%.
Take `Cc1nn(C)c(C)c1C1COCCN1C(=O)NC1CC1` (stereo not given): the INHIBITION worked out at 17.5%.
For `CCN1CCC(CC(=O)NCCc2nc(C)cc(C)n2)CC1`, the INHIBITION is listed as -26.1%.
`COCc1nc2ncc3c(=O)n(-c4ccc(OC)cc4)ccc3n2n1`: the INHIBITION amounted to 15%.
Regarding `Cc1csc(C2(NCCC(=O)N3CCOCC3)CCCC2)n1`, the INHIBITION is 20.9%.
`Cc1cc(C(=O)N2CCc3nnc(N)cc3C2)c(C)n1-c1ccccc1`: the INHIBITION came to 89.3%.
